For one assay, the system named is CRL-7250. The assay can be described thus: Cytotoxic Profiling of Annotated Libraries Using Quantitative High-Throughput Screening (AID 1296008). Also: nearly all actives have a fitted effect of over 60% in size. To be noted: Five cell lines viability, CellTiter-Glo ATP luminescence, 48-72 h; max response: stronger effect = lower value. Put shortly: (§1)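 Compounds were pin-transferred onto cells and incubated 48 or 72 hr at 37 degree Celsius, 95% humidity. CellTiter-Glo was added, plates sat 10 min at room temperature, then ATP-coupled luminescence was imaged as the viability read-out.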
(In general: ATP-based viability assays read luminescence as a measure of living cells.)

A further assay concerns HEK293. Described as above. The settings on record: Five cell lines viability, CellTiter-Glo ATP luminescence, 48-72 h; max response: stronger effect = lower value. Put shortly: as §1

SMILES strings stand for the structures. Records with an inconclusive call do not appear. Unmarked numbers belong to inactive results. Active and inactive are the calls of the source. Calls follow the shape of the dose curve; as a rule, active = well fitted inhibition curve with a large enough effect; inconclusive = small, poorly fitted or top-dose-only effect; inactive = flat fitted curve, though single readings scatter. Where a SMILES comes first, the peptide text is derived from it. [ ]: non-standard residue; d: D form. pGlu = O=C1CC[C@@H](C(=O)O)N1
% is scaled to controls: 0 for no effect and ±100 for the full control effect; potency is read from the fitted curve at half-maximal effect.

As to `Nc1ncnc2c1ncn2Cc1c(F)cccc1Cl`, the max response with CRL-7250 is -8.42%. Also, the compound was called inactive in the assay on HEK293.
With `CC(C)C[C@@H]1[C@H](c2ccccc2)OC(=O)N1CCCN1CCCCCC1`, in the assay on CRL-7250, the max response is -2.82%. Moreover, the Potency in the assay with HEK293 is 23.7 µM (active).
`CC(Oc1c(Cl)cccc1Cl)C1=NCCN1` (stereo not given): the max response in the assay with CRL-7250 is -2.82%; in the assay with HEK293 it was 4.99%.
The like results for `O=C(NN1CCCC1)NS(=O)(=O)c1ccc(Cl)cc1` were, in that order, -14.3% and 2.09%.
Turning to `NC(=O)NS(=O)(=O)c1ccc(Cl)cc1`, the outcome in the assay with CRL-7250 was inactive. The max response in the assay with HEK293 is -19.3%.
With `CO[C@]1(NC(=O)CSC(F)F)C(=O)N2C(C(=O)O)=C(CSc3nnnn3CCO)CO[C@H]21`, the max response with CRL-7250 is -1.31%; in the assay on HEK293, -23.2%.
With `CC(C)C(=O)Nc1cccc(C(F)(F)F)c1`, the max response is 3.59% with CRL-7250 and 3.73% in the assay with HEK293.
Take `O=C(O)C(=O)Nc1cccc(-c2nn[nH]n2)c1`: the max response in the assay on CRL-7250 is -0.0138%. Further, the compound was classed as inactive with HEK293.
With `Cc1ccccc1C(=O)N1CC/C(=N\OS(=O)(=O)O)c2ccc(Cl)cc21`, the max response was 3.76% in the assay on CRL-7250 and -7.21% with HEK293.
Consider `C[C@@H]1C[C@H]2[C@@H]3CCC4=CC(=O)C=C[C@]4(C)[C@@]3(F)[C@@H](O)C[C@]2(C)[C@@]1(O)C(=O)COC(=O)c1ccncc1`, for which the max response in the assay with CRL-7250 was -11%; in the assay on HEK293 it was -6.52%.
Consider `CCN(CC)CC(=O)Oc1ccc(NC(C)=O)cc1`, for which the max response with CRL-7250 was -7.74%. Besides, the call in the assay on HEK293 was inactive.
Take `Cc1onc(-c2ccccc2)c1C(=O)Cl`: the values for the max response in the assay with CRL-7250 and in the assay on HEK293 were -2.71% and 0.397%, respectively.
Consider `CC(C)N(CCC(=O)c1ccc2ccccc2c1)Cc1ccccc1`, for which the results for the max response with CRL-7250 and in the assay on HEK293 were -24.3% and -116%, respectively.
For `O=C(CS(=O)Cc1ccco1)NC/C=C\COc1cc(CN2CCCCC2)ccn1` (stereo not given) the same measures were -3.38% and 0.0112%.
As to `CNC(=O)c1c(I)c(NC(C)=O)c(I)c(C(=O)O)c1I`, the max response in the assay on CRL-7250 is -1.99%; in the assay on HEK293 it was -7.17%.
For the compound `CCNC(=O)[C@@H]1CCCN1C(=O)[C@H](CCCN=C(N)N)NC(=O)[C@H](CC(C)C)NC(=O)CNC(=O)[C@H](Cc1ccc(O)cc1)NC(=O)[C@H](CO)NC(=O)[C@H](Cc1c[nH]c2ccccc12)NC(=O)[C@H](Cc1cnc[nH]1)NC(=O)[C@@H]1CCC(=O)N1` ([pGlu]HWSYGLRP-NHEt), in the assay with CRL-7250, the result was inactive. For the same compound, the max response with HEK293 is -8.7%.
With `Cc1ccc(C(=O)C(=O)O)cc1C`, the max response in the assay on CRL-7250 is -7.54%. For the same compound, the call with HEK293 was inactive.
Regarding `CCCCC(CC)CNC(=O)CC(C)OC(=O)CCC(=O)O` (stereo not given), the results for the max response in the assay with CRL-7250 and in the assay on HEK293 were -4.08% and 1.54%, respectively.
Take `CCN1CCN(C(=O)N[C@@H](C(=O)N[C@@H]2C(=O)N3[C@@H]2SC(C)(C)[C@H]3C(=O)O)c2ccccc2)C(=O)C1=O`: the compound was classed as inactive with CRL-7250. Besides, in the assay on HEK293, the max response was -1.44%.
`COC(=O)C1=CO[C@@H](O)[C@@H]2C(CO)=CC[C@H]12`: the max response in the assay on CRL-7250 was 0.169%; in the assay with HEK293, -25.4%.
Turning to `Cc1cc2nc3ccc(=[N+](C)C)cc-3sc2cc1N`, the Potency is 9.44 µM (active) with CRL-7250 and 0.422 µM (active) with HEK293.
Take `CC(C(=O)O)c1ccc(/C=C2\CCCCC2=O)cc1` (stereo not given): the max response is 1.18% in the assay with CRL-7250 and -12.2% with HEK293.
In the case of `CC1(C)OC(=O)Nc2ccc(Br)cc21`, the compound was called inactive with CRL-7250 and in the assay with HEK293.
As for `CCCCCOc1ccc(C2SC(=O)NC2=O)cc1OCC` (stereo not given), the max response with CRL-7250 is -3.49%; with HEK293 it was 3.99%.
With `CCOC(=O)C(O)c1ccccc1` (stereo not given), the result in the assay on CRL-7250 and in the assay on HEK293 was inactive.
For the compound `Clc1ccc2c(c1)Nc1ccccc1S2`, the max response in the assay on CRL-7250 was -4.08%; in the assay on HEK293 it was -6.16%.
As to `O=C1CC(c2ccc(Cl)cc2)CC(=O)N1`, the compound was called inactive in the assay on CRL-7250 and in the assay with HEK293.
In the case of `CCN(CC)CC(=O)OCC(=O)[C@@]1(O)CC[C@H]2[C@@H]3CCC4=CC(=O)CC[C@]4(C)[C@H]3[C@@H](O)C[C@@]21C`, in the assay on CRL-7250, the outcome was inactive. Besides, the max response in the assay on HEK293 was 0.946%.
On to `CN1Cc2cc(C(=O)N3CCC(C4CCNCC4)CC3)ccc2N[C@@H](CC(=O)O)C1=O`, for which the max response is -4.04% with CRL-7250 and -1.55% in the assay on HEK293.
Regarding `OC1(c2ccc(Cl)cc2)CCNCC1`, the max response with CRL-7250 is -0.911%. Besides, the outcome in the assay with HEK293 was inactive.
Regarding `c1ccc2occc2c1`, the max response in the assay with CRL-7250 is -10.5%; in the assay with HEK293, -7.13%.
On to `CCN(CC)CC(=O)Nc1c(C)cccc1C(=O)OC`, for which the max response in the assay on CRL-7250 was 1.74%; in the assay with HEK293 it was 2.01%.
For `Cc1ccc(C(C)OC(=O)C2(C)CCC(C(=O)O)C2(C)C)cc1` (stereo not given), the max response with CRL-7250 is 3.77%. Also, the call in the assay with HEK293 was inactive.
Consider `COC(=O)c1cc(Cl)c(NC(C)=O)cc1OC`, for which the results for the max response in the assay with CRL-7250 and with HEK293 were 2.72% and -2.05%, respectively.
With `CN1N=C(C(N)=O)CCC1=O`, the call in the assay with CRL-7250 and with HEK293 was inactive.

These data come from PubChem BioAssay (NCATS).
